Results filed as inconclusive are left out. A call without a number means that no potency is given here. Active and inactive are the calls of the source. Unless noted, calls come from the whole dose curve.

The source of these data is PubChem BioAssay (Tox21).

Sequence of Cytochrome P450 2D6 (Homo sapiens) (P10635 whole entry, looked up): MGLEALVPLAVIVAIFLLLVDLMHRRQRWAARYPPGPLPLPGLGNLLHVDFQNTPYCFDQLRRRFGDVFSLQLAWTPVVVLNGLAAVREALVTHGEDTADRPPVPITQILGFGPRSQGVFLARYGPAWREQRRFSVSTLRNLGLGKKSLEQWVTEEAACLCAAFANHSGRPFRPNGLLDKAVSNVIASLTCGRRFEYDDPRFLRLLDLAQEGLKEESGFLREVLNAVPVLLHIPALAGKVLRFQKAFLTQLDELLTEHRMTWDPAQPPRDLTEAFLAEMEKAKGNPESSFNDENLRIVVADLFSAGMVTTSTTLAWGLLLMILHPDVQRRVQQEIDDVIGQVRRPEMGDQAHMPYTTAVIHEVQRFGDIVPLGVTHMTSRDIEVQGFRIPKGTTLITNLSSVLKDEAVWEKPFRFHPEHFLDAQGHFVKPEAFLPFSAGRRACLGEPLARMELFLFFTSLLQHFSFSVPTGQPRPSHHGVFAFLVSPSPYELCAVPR
Sequence of Acetylcholinesterase (Homo sapiens) (P22303 whole entry, looked up): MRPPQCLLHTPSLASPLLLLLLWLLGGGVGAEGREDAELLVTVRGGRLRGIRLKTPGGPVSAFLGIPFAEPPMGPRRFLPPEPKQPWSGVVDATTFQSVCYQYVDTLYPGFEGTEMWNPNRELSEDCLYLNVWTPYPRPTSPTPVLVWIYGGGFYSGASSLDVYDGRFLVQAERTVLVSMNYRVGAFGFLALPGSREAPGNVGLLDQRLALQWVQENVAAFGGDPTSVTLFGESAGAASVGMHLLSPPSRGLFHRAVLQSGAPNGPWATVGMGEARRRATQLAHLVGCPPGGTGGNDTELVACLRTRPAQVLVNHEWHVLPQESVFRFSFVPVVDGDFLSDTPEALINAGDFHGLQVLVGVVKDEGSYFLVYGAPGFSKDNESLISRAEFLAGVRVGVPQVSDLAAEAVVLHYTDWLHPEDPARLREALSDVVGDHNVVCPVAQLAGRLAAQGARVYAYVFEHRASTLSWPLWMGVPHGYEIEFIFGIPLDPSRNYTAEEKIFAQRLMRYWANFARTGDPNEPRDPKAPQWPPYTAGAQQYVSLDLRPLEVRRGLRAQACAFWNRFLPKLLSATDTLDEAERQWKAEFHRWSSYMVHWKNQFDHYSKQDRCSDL

One assay has as its target Acetylcholinesterase (Homo sapiens) (UniProt P22303). The assay can be described thus: Acetylcholinesterase (AChE) small molecule antagonists: fluorescence cell-based qHTS assay (AID 1347398). Note: nearly all actives have a fitted effect of over 50% in size. Note: potency is the fitted concentration of half-maximal effect. The note with it: SH-SY5Y cells; Potency: AChE activity; series mostly up to 115 µM. The essentials:
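Cells (SH-SY5Y) attached overnight, were dosed with compound or DMSO vehicle for 30 min at 37 C, and then incubated 40 min at room temperature with acetylthiocholine and Thiolite Green; green fluorescence indexed AChE activity.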
Background: Quantitative high-throughput screening tests each substance at several concentrations.
`C[N+](=O)[O-]`: the Potency result was “inactive”.

Take `O=C1OC(c2ccc(O)c(S(=O)(=O)O)c2)(c2ccc(O)c(S(=O)(=O)O)c2)c2c(Br)c(Br)c(Br)c(Br)c21`: the Potency result was “inactive”.

For `CC1CCC(=O)O1` (stereo unspecified), the Potency entry was “inactive”.

For the compound `CCCCOC(=O)c1ccccc1N`, the Potency entry was “inactive”.

Regarding `N#CCNCC#N`, the Potency result is “inactive”.

In the case of `Nc1cnn(-c2ccccc2)c(=O)c1Cl`, the Potency entry is “inactive”.

In the case of `Oc1c(Cl)cccc1Cl`, the Potency result was “inactive”.

Regarding `[Cl][Sn]([Cl])([Cl])[Cl]`, the Potency entry was “inactive”.

For `ClCCCN1CCN(c2cccc(Cl)c2)CC1`, the Potency result is “inactive”.

Consider `O=[N+]([O-])c1cccc(O)c1`, for which the Potency entry is “inactive”.

With `O=C(O)c1cccc(Cl)c1`, the Potency entry is “inactive”.

As to `Nc1ccccc1Cl`, the Potency result was “inactive”.

For `C[C@]1(O)CC[C@H]2[C@@H]3CCC4=CC(=O)CC[C@]4(C)[C@@]3(F)[C@@H](O)C[C@@]21C`, the Potency entry was “inactive”.

Regarding `Clc1cccc(N2CCNCC2)c1`, the Potency result was “inactive”.

Turning to `CCC(C)n1c(=O)[nH]c(C)c(Br)c1=O` (stereo unspecified), the Potency result is “inactive”.

For `Cc1cccc(C#N)c1`, the Potency result is “inactive”.

As to `N#CCBr`, the Potency entry was “inactive”.

Turning to `O=C(CCCN1CCC(n2c(=O)[nH]c3ccccc32)CC1)c1ccc(F)cc1`, the Potency result is “inactive”.

Regarding `[As]#[In]`, the Potency entry is “inactive”.

`c1ccc(N2CCNCC2)cc1`: the Potency entry was “inactive”.

In the case of `CCC(=O)C(CCN(C)C)(c1ccccc1)c1ccccc1`, the Potency result is “inactive”.

In the case of `N#Cc1c(Cl)cccc1Cl`, the Potency result is “inactive”.

`COc1cc(C[C@@H](C)N)c(OC)cc1C`: the Potency result is “inactive”.

Take `O=NN1CCCCC1`: the Potency result was “inactive”.

As for `O=C1CN2CCOC2(c2ccccc2Cl)c2cc(Cl)ccc2N1` (stereo unspecified), the Potency entry was “inactive”.

Consider `N#CC(O)c1ccccc1` (stereo unspecified), for which the Potency result was “inactive”.

In the case of `CCN(CC)C(=O)[C@@H]1C=C2c3cccc4[nH]cc(c34)C[C@H]2N(C)C1`, the Potency is 58.7 µM (active).

As to `ClC(Cl)C(Cl)Cl`, the Potency entry is “inactive”.

As for `COC(C)(C)C`, the Potency entry is “inactive”.

For the compound `CC(C)COP(=O)(OCC(C)C)OCC(C)C`, the Potency result was “inactive”.

Take `CCCCN(CCCCO)N=O`: the Potency entry was “inactive”.

Consider `CCCCP(CCCC)CCCC`, for which the Potency entry is “inactive”.

Consider `OC(c1ccccc1)(c1ccccc1)C1CCNCC1`, for which the Potency result is “inactive”.

With `COc1cc(OC)nc(NC(=O)NS(=O)(=O)c2ncccc2C(=O)N(C)C)n1`, the Potency result is “inactive”.

For the compound `CCC1(c2ccccc2)C(=O)NC(=O)NC1=O`, the Potency result was “inactive”.

For the compound `CC1(C)CON(Cc2ccccc2Cl)C1=O`, the Potency result is “inactive”.

Take `CSc1ccc(C(=O)C(C)(C)N2CCOCC2)cc1`: the Potency entry is “inactive”.

The next assay has the same target. As to the kind of experiment: Acetylcholinesterase (AChE) small molecule antagonists: enzyme-based qHTS assay with human liver microsomes (AID 1347399). Note: nearly all actives have a fitted effect of over 60% in size. The note with it: Potency: qHTS inhibition; series mostly up to 115 µM. The method, boiled down:
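Recombinant human AChE (50 mU/mL in the enzyme mix) and human liver microsomes (0.25 mg/mL final) were preincubated with compound and NADPH (0.25 mg/mL final) for 30 min at 37 C. Acetylthiocholine/DTNB was then added; thiocholine was read colorimetrically after 10 min at room temperature.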
With `C[N+](=O)[O-]`, the Potency result was “inactive”.

As to `O=C1OC(c2ccc(O)c(S(=O)(=O)O)c2)(c2ccc(O)c(S(=O)(=O)O)c2)c2c(Br)c(Br)c(Br)c(Br)c21`, the Potency result is “inactive”.

For the compound `CC1CCC(=O)O1` (stereo unspecified), the Potency entry was “inactive”.

As to `CCCCOC(=O)c1ccccc1N`, the Potency result was “inactive”.

`N#CCNCC#N`: the Potency result was “inactive”.

As for `Nc1cnn(-c2ccccc2)c(=O)c1Cl`, the Potency result was “inactive”.

For the compound `Oc1c(Cl)cccc1Cl`, the Potency entry was “inactive”.

`[Cl][Sn]([Cl])([Cl])[Cl]`: the Potency result is “inactive”.

Regarding `ClCCCN1CCN(c2cccc(Cl)c2)CC1`, the Potency entry is “inactive”.

For the compound `O=[N+]([O-])c1cccc(O)c1`, the Potency result was “inactive”.

Turning to `O=C(O)c1cccc(Cl)c1`, the Potency result was “inactive”.

As for `Nc1ccccc1Cl`, the Potency result is “inactive”.

For the compound `C[C@]1(O)CC[C@H]2[C@@H]3CCC4=CC(=O)CC[C@]4(C)[C@@]3(F)[C@@H](O)C[C@@]21C`, the Potency entry is “inactive”.

In the case of `Clc1cccc(N2CCNCC2)c1`, the Potency result was “inactive”.

In the case of `CCC(C)n1c(=O)[nH]c(C)c(Br)c1=O` (stereo unspecified), the Potency result is “inactive”.

With `Cc1cccc(C#N)c1`, the Potency entry is “inactive”.

For `N#CCBr`, the Potency result was “inactive”.

For `O=C(CCCN1CCC(n2c(=O)[nH]c3ccccc32)CC1)c1ccc(F)cc1`, the Potency entry was “inactive”.

For `[As]#[In]`, the Potency entry was “inactive”.

As for `c1ccc(N2CCNCC2)cc1`, the Potency entry is “inactive”.

As for `CCC(=O)C(CCN(C)C)(c1ccccc1)c1ccccc1`, the Potency result is “inactive”.

Consider `N#Cc1c(Cl)cccc1Cl`, for which the Potency entry was “inactive”.

In the case of `COc1cc(C[C@@H](C)N)c(OC)cc1C`, the Potency entry was “inactive”.

Take `O=NN1CCCCC1`: the Potency entry is “inactive”.

Consider `O=C1CN2CCOC2(c2ccccc2Cl)c2cc(Cl)ccc2N1` (stereo unspecified), for which the Potency result is “inactive”.

Turning to `N#CC(O)c1ccccc1` (stereo unspecified), the Potency result was “inactive”.

On to `CCN(CC)C(=O)[C@@H]1C=C2c3cccc4[nH]cc(c34)C[C@H]2N(C)C1`, for which the Potency result was “inactive”.

Consider `ClC(Cl)C(Cl)Cl`, for which the Potency result is “inactive”.

For the compound `COC(C)(C)C`, the Potency result was “inactive”.

Consider `CC(C)COP(=O)(OCC(C)C)OCC(C)C`, for which the Potency result is “inactive”.

Take `CCCCN(CCCCO)N=O`: the Potency result was “inactive”.

As to `CCCCP(CCCC)CCCC`, the Potency entry is “inactive”.

`OC(c1ccccc1)(c1ccccc1)C1CCNCC1`: the Potency result is “inactive”.

Consider `COc1cc(OC)nc(NC(=O)NS(=O)(=O)c2ncccc2C(=O)N(C)C)n1`, for which the Potency result is “inactive”.

Regarding `CCC1(c2ccccc2)C(=O)NC(=O)NC1=O`, the Potency entry was “inactive”.

`CC1(C)CON(Cc2ccccc2Cl)C1=O`: the Potency result is “inactive”.

Take `CSc1ccc(C(=O)C(C)(C)N2CCOCC2)cc1`: the Potency result was “inactive”.

The target in the next assay is Cytochrome P450 2D6 (Homo sapiens) (UniProt P10635). The assay can be described thus: Cytochrome P450 Family 2 Subfamily D Member 6 (CYP2D6) small molecule antagonists: luciferase reporter qHTS assay (AID 1671196; active = well fitted inhibition curve with a large enough effect in the repeat runs; note: nearly all actives have a fitted effect of over 50% in size; note: potency is the fitted concentration of half-maximal effect). The note with it: P450-Glo CYP2D6 enzyme assay, luciferin luminescence, 1 h; series mostly up to 115 µM. The method, boiled down:
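Luminogenic proluciferin substrate, CYP2D6 enzyme; 10 min RT preincubation with compound, NADPH regeneration system added, 1 h RT. Stop/detection reagent, 20 min RT, luminescence read (RLU). Signal proportional to CYP activity.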
A general note: In a reporter assay the amount or activity of a reporter protein is the signal.
Turning to `C[N+](=O)[O-]`, the Potency entry was “inactive”.

With `O=C1OC(c2ccc(O)c(S(=O)(=O)O)c2)(c2ccc(O)c(S(=O)(=O)O)c2)c2c(Br)c(Br)c(Br)c(Br)c21`, the Potency result is “inactive”.

As for `CC1CCC(=O)O1` (stereo unspecified), the Potency entry was “inactive”.

In the case of `CCCCOC(=O)c1ccccc1N`, the Potency result is “inactive”.

`N#CCNCC#N`: the Potency entry is “inactive”.

For the compound `Nc1cnn(-c2ccccc2)c(=O)c1Cl`, the Potency result is “inactive”.

Turning to `Oc1c(Cl)cccc1Cl`, the Potency entry is “inactive”.

On to `[Cl][Sn]([Cl])([Cl])[Cl]`, for which the Potency result was “inactive”.

`ClCCCN1CCN(c2cccc(Cl)c2)CC1`: the Potency is 0.977 µM (active).

In the case of `O=[N+]([O-])c1cccc(O)c1`, the Potency result is “inactive”.

With `O=C(O)c1cccc(Cl)c1`, the Potency result is “inactive”.

With `Nc1ccccc1Cl`, the Potency is 6.87 µM (active).

`C[C@]1(O)CC[C@H]2[C@@H]3CCC4=CC(=O)CC[C@]4(C)[C@@]3(F)[C@@H](O)C[C@@]21C`: the Potency entry was “inactive”.

Consider `Clc1cccc(N2CCNCC2)c1`, for which the Potency is 5.49 µM (active).

As to `CCC(C)n1c(=O)[nH]c(C)c(Br)c1=O` (stereo unspecified), the Potency entry is “inactive”.

As for `Cc1cccc(C#N)c1`, the Potency entry was “inactive”.

Consider `N#CCBr`, for which the Potency result is “inactive”.

For the compound `O=C(CCCN1CCC(n2c(=O)[nH]c3ccccc32)CC1)c1ccc(F)cc1`, the Potency was 8.71 µM (active).

Regarding `[As]#[In]`, the Potency result was “inactive”.

For the compound `c1ccc(N2CCNCC2)cc1`, the Potency result was “inactive”.

For `CCC(=O)C(CCN(C)C)(c1ccccc1)c1ccccc1`, the Potency is 5.49 µM (active).

On to `N#Cc1c(Cl)cccc1Cl`, for which the Potency result is “inactive”.

Turning to `COc1cc(C[C@@H](C)N)c(OC)cc1C`, the Potency is 47.9 µM (active).

As for `O=NN1CCCCC1`, the Potency entry is “inactive”.

Turning to `O=C1CN2CCOC2(c2ccccc2Cl)c2cc(Cl)ccc2N1` (stereo unspecified), the Potency was 8.71 µM (active).

Consider `N#CC(O)c1ccccc1` (stereo unspecified), for which the Potency was 35.5 µM (active).

For `CCN(CC)C(=O)[C@@H]1C=C2c3cccc4[nH]cc(c34)C[C@H]2N(C)C1`, the Potency was 0.466 µM (active).

As for `ClC(Cl)C(Cl)Cl`, the Potency result is “inactive”.

Turning to `COC(C)(C)C`, the Potency result was “inactive”.

Regarding `CC(C)COP(=O)(OCC(C)C)OCC(C)C`, the Potency entry is “inactive”.

For the compound `CCCCN(CCCCO)N=O`, the Potency result was “inactive”.

For `CCCCP(CCCC)CCCC`, the Potency is 35.6 µM (active).

On to `OC(c1ccccc1)(c1ccccc1)C1CCNCC1`, for which the Potency was 12.3 µM (active).

As for `COc1cc(OC)nc(NC(=O)NS(=O)(=O)c2ncccc2C(=O)N(C)C)n1`, the Potency result was “inactive”.

For `CCC1(c2ccccc2)C(=O)NC(=O)NC1=O`, the Potency was 11.5 µM (active).

`CC1(C)CON(Cc2ccccc2Cl)C1=O`: the Potency result is “inactive”.

Turning to `CSc1ccc(C(=O)C(C)(C)N2CCOCC2)cc1`, the Potency was 2.52 µM (active).
